In PubChem BioAssay AID1851 (National Center for Advancing Translational Sciences (NCATS), 2009):
Hit rate of the full screen: of about 16,000 compounds, about 2,600 (16%) were called active. Not shown: some 20% with an inconclusive outcome. The call rests on the fitted dose curve; in most records, active means well fitted curve in the direction sought with a large enough effect; inconclusive means small, poorly fitted or top-dose-only effect, or effect the other way; inactive means no such curve, though single readings can be large or run the other way. Only a sample is shown.

These molecules were tested against Cytochrome P450 2D6 (Homo sapiens) (UniProt P10635) (assay: Cytochrome panel assay with activity outcomes). Settings: recombinant CYP, pro-luciferin dealkylation, luminescence, p450-cyp2d6; series mostly up to 57.1 µM; activity, negative = inhibition: at the top concentration.
On the % scale 0 is the no-effect control and ±100 the full control effect.

Sequence of Cytochrome P450 2D6 (Homo sapiens) (P10635 whole entry, looked up): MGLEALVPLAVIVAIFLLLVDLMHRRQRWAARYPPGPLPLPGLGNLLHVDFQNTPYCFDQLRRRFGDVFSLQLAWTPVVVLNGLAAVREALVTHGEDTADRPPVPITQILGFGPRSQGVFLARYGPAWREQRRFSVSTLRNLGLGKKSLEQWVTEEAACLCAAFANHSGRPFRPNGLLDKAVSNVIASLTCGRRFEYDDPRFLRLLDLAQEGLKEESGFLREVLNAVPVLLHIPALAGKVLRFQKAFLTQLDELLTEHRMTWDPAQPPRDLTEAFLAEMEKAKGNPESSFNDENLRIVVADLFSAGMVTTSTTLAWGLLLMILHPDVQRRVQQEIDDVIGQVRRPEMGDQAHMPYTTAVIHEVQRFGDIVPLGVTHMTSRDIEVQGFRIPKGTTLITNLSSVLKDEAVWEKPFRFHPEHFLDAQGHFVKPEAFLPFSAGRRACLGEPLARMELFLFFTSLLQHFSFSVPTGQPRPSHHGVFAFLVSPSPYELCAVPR

Compound	activity, negative = inhibition	AC50
O=C(CSc1nc2ccccc2s1)N1c2ccccc2Sc2ccc(C(F)(F)F)cc21	-0.671% (inactive)	–
O=C(CSc1nc2ccccc2[nH]1)Nc1c(F)cccc1F	-12.7% (inactive)	–
CCCCc1cc2ccccc2c(OCCN(C)C)n1	–	2 µM (active)
COc1ccc(Br)cc1/C=C/C(=O)Nc1c(C)cccc1C	-29.7% (inactive)	–
COc1ccc(C(=O)N2CCC[C@@]3(CCN(C(=O)NC(C)C)C3)C2)cc1	-13.3% (inactive)	–
O=C(Nc1nnc(CCS(=O)(=O)c2ccc(Br)cc2)s1)c1ccc([N+](=O)[O-])cc1	-1.29% (inactive)	–
Cc1cc(NCCO)c2ccccc2n1	-41% (inactive)	–
O=C(COc1ccc(Cl)cc1)N(Cc1ccccc1)c1ccccn1	5.58% (inactive)	–
CN1CCN([C@@H](c2ccccc2)c2ccc(Cl)cc2)CC1	–	2 µM (active)
COc1ccc(OCCNS(=O)(=O)c2ccc3oc4ccccc4c3c2)cc1	-2.58% (inactive)	–
COc1ccccc1NC(=O)Cn1nnc(-c2ccccc2NC(=O)c2cc3ccccc3oc2=O)n1	-3.14% (inactive)	–
C/C(Cn1nc([N+](=O)[O-])cc1C)=N\NC(=O)c1ccc(O)cc1O	12.2% (inactive)	–
CCOC(=O)C(NC(=O)CC)(Nc1sc2c(c1C(=O)OC)CCN(C)C2)C(F)(F)F (stereo unspecified)	-1.69% (inactive)	–
COC(=O)c1nn(-c2cccc(C(F)(F)F)c2)c(=O)cc1Sc1ccccn1	7.99% (inactive)	–
C[C@H](N)C(=O)OC(C)(C)Cc1ccc(Cl)cc1	–	12.6 µM (active)
C[C@@H]1/C=C\CC(=O)OC[C@H](C)C(=O)N2CCC[C@@H]2C(=O)OC1	7.63% [at 11.4 µM] (inactive)	–
CC(C)(C)OC(=O)NCCc1nnc(SCC(=O)Nc2cccc(Cl)c2)o1	-19.6% (inactive)	–
O=C(Nc1ccc2ncccc2c1)Nc1ccc2ncccc2c1	-10.5% [at 11.4 µM] (inactive)	–
CC(=O)NCCC(=O)Nc1sc2c(c1-c1nc3ccccc3[nH]1)CCCC2	-28.3% (inactive)	–
Cc1cccc(NC(=S)NC(=O)c2cccs2)n1	-19.6% (inactive)	–
CCCn1nnnc1-c1cccc(Cl)c1	20.1% (inactive)	–
CSc1ccc(Cl)c(C(=O)NCCOc2cc(C)ccc2C(C)C)c1	–	11.2 µM (active)
N#CCCn1c(=O)c(-c2cc(F)cc(F)c2)nc2cnc(N3CCOCC3)nc21	6.46% (inactive)	–
CCCCNC(=O)Cc1coc2ccc3ccccc3c12	–	10 µM (active)

Compound	activity, negative = inhibition	AC50
Cn1c(=O)c2c(nc(Cl)n2Cc2ccc(Cl)c(Cl)c2)n(C)c1=O	-24.9% (inactive)	–
C[C@H]1C2=C3C(CC[C@H]4C(OCc5ccc(F)cc5C(F)(F)F)OC[C@](C)([C@@H]34)N(C(=O)OC(C)(C)C)C2)C(CO)C1CO (stereo partly specified)	-7.43% (inactive)	–
Cc1noc(C)c1-c1nccc(N2CCN(C)CC2)n1	-12.7% (inactive)	–
COC(=O)[C@@]1(Cc2ccccc2)[C@H]2c3cc(C(=O)N(C)C)n(Cc4c(CO)[nH]cc(C)c4=O)c3C[C@H]2CN1C(=O)c1ccccc1	–	12.6 µM (active)
Cn1c(CCNC(=O)c2ccccc2Cl)n[nH]c1=S	-4.47% (inactive)	–
CC/C=C\CC[C@H](OC(=O)c1ccc(Br)cc1)C1=CCCCC1=O	-1.66% [at 11.4 µM] (inactive)	–
Clc1ccc(C2=C3CCCCn4c(-c5ccccc5)c[n+](c43)C2)cc1	–	1 µM (active)
CC(C)=CCC/C(C)=C/CO/N=C1/C[C@@H](O)[C@@H](O)[C@@H]2[C@@H]3C(=O)N(C(C)(C)C)C(=O)[C@H]3CC[C@@H]12	6.78% [at 11.4 µM] (inactive)	–
COc1ccc(C(=O)NC2(C(F)(F)F)C(=O)Nc3c2c(=O)[nH]c(=O)n3CCc2ccc(OC)c(OC)c2)cc1 (stereo unspecified)	5.12% (inactive)	–
O=c1c(O)c(-c2ccc(O)cc2)oc2cc(O)cc(O)c12	–	10 µM (active)
CC(C)NC(=O)c1ccc(-c2cccc(C(F)(F)F)c2)o1	-3.7% (inactive)	–
COc1ccc(C(=O)Nc2nc3c(s2)Cc2cc(OC)ccc2-3)cc1	–	inactive
C=CCOc1cccc(CNn2cn[nH]c2=S)c1	3.23% (inactive)	–
C[C@@H]1OC2C3=C(C(=O)[C@H]4O[C@@H]4[C@H]3O)[C@@H]1[C@H]1[C@H](C)OC=C3[C@H](O)[C@H]4O[C@H]4/C(=N\OCc4ccccc4)[C@@]321	3.22% [at 11.4 µM] (inactive)	–
CC(NC(=O)C1(C)CC1(Br)Br)C(C)(C)C (stereo unspecified)	4.92% (inactive)	–
Clc1ccc(CSc2nnc(-c3cccnc3)o2)cc1	–	14.1 µM (active)
CO[C@H]1COC(=O)CCC[C@H](C)[C@@H](OC)COC(=O)C/C=C\[C@@H]1C	-0.797% [at 11.4 µM] (inactive)	–
COc1ccc(-c2nc3cnc(Nc4ccccc4)nc3n(CCC#N)c2=O)cc1	6.64% (inactive)	–
CCN1C(=O)C(CC(=O)Nc2ccc(OC)cc2)N(Cc2cccnc2)C1=S (stereo unspecified)	-21.7% (inactive)	–
O=C1c2ccccc2C(=O)N1CCSC(=S)N1CCOCC1	14.7% (inactive)	–
CCCS(=O)(=O)N1CCCC(C(=O)NCC2CCCO2)C1 (stereo unspecified)	-2.53% (inactive)	–
Cc1ccc(S(=O)(=O)/N=C(/Nc2c(C)n(C)n(-c3ccccc3)c2=O)c2ccc(Cl)cc2)cc1	-9.19% (inactive)	–
CN(CCO)Cc1ncccc1O	-1.69% [at 11.4 µM] (inactive)	–
CCN1/C(=C/c2ccc3cccc(C)c3[n+]2CC)Sc2ccccc21	–	0.0708 µM (active)

Compound	activity, negative = inhibition	AC50
Cc1ccnc(NCn2nnc3ccccc32)c1	-14.9% (inactive)	–
N[C@@H](Cc1cnc[nH]1)C(=O)O	2.38% (inactive)	–
COc1ccc(NC(=O)c2cc(C(C)C)on2)cc1OC	-22.8% (inactive)	–
O=c1ccnc(SCc2ccc(Cl)cc2)[nH]1	6.62% [at 11.4 µM] (inactive)	–
CC(=O)Nc1ccc2nc(C3CCCCC3)[nH]c2c1	–	12.6 µM (active)
O=C1C[C@H](c2ccccc2)[C@@H](c2ccc(Br)cc2)O1	-20.8% [at 11.4 µM] (inactive)	–
Cc1nc2ccc(S(=O)(=O)NC(CC(C)C)C(=O)O)cc2s1 (stereo unspecified)	25.2% (inactive)	–
C#CCCCC(=O)Nc1ccccc1	–	12.6 µM (active)
Cc1ccc(Nc2nc(-c3sc(NC(=O)c4cccc(Cl)c4)nc3C)cs2)cc1	-6.37% (inactive)	–
COc1cc(/C=N/NC(=O)c2ccncc2)ccc1OC(=O)c1ccc([N+](=O)[O-])cc1	-15.9% (inactive)	–
O=C(O)c1cc(S(=O)(=O)NCC2CCCO2)ccc1Cl (stereo unspecified)	7.8% (inactive)	–
COc1ccc(NC(=O)N2CC[C@@]3(CCCN(C(=O)c4cccn4C)C3)C2)cc1	13.3% (inactive)	–
CS(=O)(=O)N1CCC[C@@]2(CCN(C(=O)Nc3cccc(C#N)c3)C2)C1	3.58% (inactive)	–
O=C(Nc1ncc(Cc2cc(Cl)ccc2Cl)s1)c1ccc([N+](=O)[O-])cc1	-22.9% (inactive)	–
CCCC(=O)NNC(=O)CCC(=O)NCc1ccccc1	10.5% (inactive)	–
Cc1ccc2nc(NC(=O)COC(=O)CSc3nc(C)cc(C)n3)sc2c1	-23.1% (inactive)	–
COc1ccc2[nH]cc(CCNc3nc(-c4ccoc4)nc4ccccc34)c2c1	–	12.6 µM (active)
CSc1nncc(/C(C)=N\Nc2ccccc2)n1	-6.12% (inactive)	–
Cc1noc(C)c1-c1cncnc1Nc1ccccc1	-7.49% (inactive)	–
O=C(Nc1ccc(C(=O)Nc2ccc(C(=O)Nc3ccc(S(=O)(=O)O)c4cc(S(=O)(=O)O)cc(S(=O)(=O)O)c34)cc2)cc1)Nc1ccc(C(=O)Nc2ccc(C(=O)Nc3ccc(S(=O)(=O)O)c4cc(S(=O)(=O)O)cc(S(=O)(=O)O)c34)cc2)cc1	6.42% (inactive)	–
CN(C)c1ccc(/C=C2\SC(=S)N(Nc3ncc(C(F)(F)F)cc3Cl)C2=O)cc1	1.29% (inactive)	–
Cc1ncsc1C(=O)N1N=C2/C(=C/c3ccccc3)CCCC2C1c1ccccc1 (stereo unspecified)	3.61% (inactive)	–
CSc1nc2cc(S(=O)(=O)N3CCCCC3)ccc2s1	11.3% [at 11.4 µM] (inactive)	–
Cc1nc(NC(=O)c2ccccc2)sc1-c1csc(Nc2ccc(F)cc2)n1	-28.9% (inactive)	–

Compound	activity, negative = inhibition	AC50
NS(=O)(=O)c1ccc(CCNC(=O)C2CCCN2C(=O)OCc2ccccc2)cc1 (stereo unspecified)	-16.8% (inactive)	–
COC(=O)c1[nH]c(C)c(/C(O)=C2\C(=O)C(=O)N(CCN(C)C)C2c2cccs2)c1C (stereo unspecified)	5.67% (inactive)	–
CC(C)(C)c1ccc(OCC(=O)N/N=C/c2cc(Br)ccc2OC(=O)c2ccco2)cc1	28.3% (inactive)	–
C=C[C@@]1(C)CC(=O)[C@@]2(O)[C@@]3(C)[C@@H](O)CCC(C)(C)[C@@H]3[C@H](O)[C@H](OC(C)=O)[C@@]2(C)O1	13.2% (inactive)	–
CNc1cc(NS(=O)(=O)c2ccc(N)cc2)nc(NC)n1	-1.07% (inactive)	–
COCCCNC(=O)C1C2C=CC3(CN(Cc4ccc(C)cc4)C(=O)C13)O2 (stereo unspecified)	5.74% (inactive)	–
CN1CCc2c(c3c(n2C)CCN(C)[C@H]3c2ccccc2F)[C@@H]1c1ccccc1F	5.51% (inactive)	–
N[C@@](CCc1ccccc1)(C(=O)O)c1ccccc1	0.379% [at 11.4 µM] (inactive)	–
O=C(CN1CCN(c2ncccn2)CC1)NCCC1=CCCCC1	–	2.82 µM (active)
CCCCCCCC/C=C\CCCCCCCC(=O)NCc1ccc(O)c(OC)c1	–	3.16 µM (active)
O=C(O)CN(CCN(CC(=O)O)CC(=O)O)CC(=O)O.[Mn]	9.26% [at 11.4 µM] (inactive)	–
CCCCCCCCCCCCC/C=C\[C@@H](O)[C@@H](N)CO	–	15.8 µM (active)
Cc1ccc(C(=O)Nc2ccccc2Oc2ccccc2)cc1[N+](=O)[O-]	-27% (inactive)	–
Cc1cccc(N2CC(O)=C(c3nc4ccccc4n3C)C2=N)c1	-23.1% (inactive)	–
CCC(Sc1ncccc1C(=O)O)C(=O)N1CCOCC1 (stereo unspecified)	8.57% (inactive)	–
CN(Cc1ccco1)c1cc(-c2ccc3c(c2)OCO3)ncn1	–	12.6 µM (active)
O=c1cnc2cnc(Oc3ccccc3)nc2n1C1CC1	-9.03% (inactive)	–
O=C(CC(=O)NN=C1CCCC1)NCCc1ccccc1	12.2% (inactive)	–
Cc1ccc2nc(SCc3nnc(-c4ccccc4[N+](=O)[O-])o3)c(C#N)cc2c1	-4.06% (inactive)	–
CN(C)c1ncc2nc(-c3ccc(Cl)cc3)c(=O)n(C)c2n1	-2.59% (inactive)	–
C[N+]1(CCC[N+]2(C)C[C@H]3[C@H](C2)[C@H]2C=C[C@@H]3CC2)CCOCC1 (stereo partly specified)	-2.37% [at 11.4 µM] (inactive)	–
C[C@H](NC(=O)c1ccc(Cl)c(Cl)c1)c1ccc(-c2ccccc2)cc1	-1.17% [at 11.4 µM] (inactive)	–
COc1c(O)ccc2c1CN1CCc3cc4c(cc3[C@@H]1C2)OCO4	–	0.158 µM (active)
Cc1cnc(CNc2cc(-c3cccc(C#N)c3)ncn2)cn1	4.2% (inactive)	–
